Rab9 prom act: qHTS Assay for Rab9 Promoter Activators; Huh7 Rab9 promoter-luciferase reporter, luminescence, 24 h; Potency, µM (highest dose often 9.22 µM), for inactives: top-dose activation, negative = inhibition, usual class: activators; hit rate 2.8% among 320,000; AID 485297, 2010; further: % of control where 0% means no effect; nearly all actives have a fitted effect of over 60% in size
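Quantitative HTS format; Huh7 Rab9-luciferase reporter cells (1500/well) receive compound 2 h post-plating, incubate 24 h at 37 °C, then get luciferase reagent for 10 min before luminescence reading.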
FLuc modulator: qHTS profiling assay for firefly luciferase inhibitor/activator using purifed enzyme and Km concentrations of substrates (counterscreen for miR-21 project) | Luciferin 4-monooxygenase (Photinus pyralis), P08659 | purified FLuc, Km substrates, luminescence inhibition | Potency, µM (series often up to 57.5 µM), for inactives: top-dose activity change, negative = inhibition, usual class: inhibitors | hit rate 6.9% among 360,000 | AID 588342, 2011;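 further: plate controls were vehicle for no effect and reference inhibitor for full effect; nearly all actives have a fitted effect of over 55% in size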
Target sequence (P08659 whole entry, looked up): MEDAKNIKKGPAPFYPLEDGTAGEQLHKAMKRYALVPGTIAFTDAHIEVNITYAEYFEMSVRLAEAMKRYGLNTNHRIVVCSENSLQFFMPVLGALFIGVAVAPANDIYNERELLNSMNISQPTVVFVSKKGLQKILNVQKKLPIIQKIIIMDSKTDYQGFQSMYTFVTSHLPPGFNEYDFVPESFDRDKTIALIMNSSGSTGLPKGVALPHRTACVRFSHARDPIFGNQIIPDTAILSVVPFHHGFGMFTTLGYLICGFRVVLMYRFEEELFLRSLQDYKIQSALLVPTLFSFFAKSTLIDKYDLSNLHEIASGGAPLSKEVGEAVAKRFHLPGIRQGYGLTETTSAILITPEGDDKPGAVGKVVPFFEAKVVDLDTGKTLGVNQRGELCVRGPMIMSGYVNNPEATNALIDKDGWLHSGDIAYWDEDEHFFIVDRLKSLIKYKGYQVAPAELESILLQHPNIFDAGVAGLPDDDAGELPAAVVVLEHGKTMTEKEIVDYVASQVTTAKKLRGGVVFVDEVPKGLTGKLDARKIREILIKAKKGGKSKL
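Biochemical qHTS of compounds, final roughly 60 µM downward over six points, against 10 nM purified firefly luciferase using Km concentrations of substrates (10 uM D-luciferin, 10 uM ATP) in Tris acetate pH 7.5 buffer; luminescence output.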
Luc counter: Counterscreen for Luciferase (Kinase-Glo TM) Inhibition; hit rate 0.28% among 200,000; Luciferin 4-monooxygenase (Photuris pensylvanica), Q27757; Kinase-Glo luciferase, ATP luminescence, 8 min; Potency, µM (top dose mostly 38.3 µM), for the others: at the highest dose activity change, negative = inhibition, actives largely listed as inhibitors; further: on the % scale 0 is the no-effect control and ±100 the full control effect; nearly all actives have a fitted effect of over 60% in size
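Recombinant Kinase-Glo luciferase, 10 uM ATP (linear range), luciferin; imidazole pH 7.2 / KCl / MgCl2 / Tween / BSA buffer; 8 min RT; luminescence.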
SMN2 splice enh: qHTS Assay for Enhancers of SMN2 Splice Variant Expression | HEK293 SMN2-luciferase splicing reporter, luminescence, 30-36 h | Potency, µM (doses to about 46.1 µM), inactives show top-dose activity change, positive = activation, most hits filed as activators | hit rate 2.8% among 210,000 | AID 1458, 2008; further: % of control where 0% means no effect; nearly all actives have a fitted effect of over 55% in size
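HEK293 cells carry an SMN2 […]–luciferase reporter in which exon 7 inclusion puts luciferase in frame. Cells were plated 10-12 h before compound addition, then incubated 30-36 h at 37C. ONE-Glo luminescence was read; sodium butyrate at 4.5 mM final served as control.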
ELG1 genotoxic: qHTS screen for small molecules that induce genotoxicity in human embryonic kidney (HEK293T) cells expressing luciferase-tagged ELG1; HEK293T ELG1-luciferase reporter, luminescence, 16 h; hit rate 1.3% among 330,000; AID 504466, 2011; Potency, µM (series often up to 46 µM), for inactives: top-dose activity change, positive = activation, hits mostly activators; further: % of control where 0% means no effect; nearly all actives have a fitted effect of over 60% in size
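After overnight (16 hr) compound treatment at 37 °C, ELG1-luciferase HEK293T cells were lysed with ONE-Glo; luminescence quantified 30 min later at room temperature.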
NPC1 promoter act: qHTS Assay for NPC1 Promoter Activators; hit rate 2.4% among 320,000; Huh7 NPC1 promoter luciferase reporter, 24 h; Potency, µM (highest dose often 9.22 µM), for the others: at the highest dose activation, hits mostly activators; further: % of control where 0% means no effect; nearly all actives have a fitted effect of over 60% in size
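Stable NPC1-promoter luciferase Huh7 line; cpd (DMSO) 24 h, 37 °C, 5% CO2; Amplite luciferase reagent 10 min RT; luminescence readout. qHTS format.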
An asterisk follows results filed as active; ? = inconclusive; . = not tested or not shown; [ ] = dose if it differs, or a comment. An excerpt weighted towards active compounds, which were near 7.3% of everything screened. The call rests on the fitted dose curve; in most records, active means well fitted curve in the direction sought with a large enough effect; inconclusive means small, poorly fitted or top-dose-only effect, or another doubt; inactive means no such curve, though single readings can be large; an effect the other way counts as inactive or inconclusive. Potency means the concentration at half of the fitted maximal effect.

SMILES	Rab9 prom act	FLuc modulator	Luc counter	SMN2 splice enh	ELG1 genotoxic	NPC1 promoter act
O=C(CCNC(=O)c1ccc([N+](=O)[O-])cc1)NCCC1=CCCCC1	-3%	-2%	.	.	-3%	-5%
CCC(=O)Nc1ccc(NC(=O)c2ccc3c(c2)OCO3)cc1	-6%	-19%	10%	-1%	14%	-2%
O=C(NNc1nc2c(F)cccc2s1)c1ccc(F)cc1	10%	-11%	0%	9%	-7%	5%
Cc1ccc(NC(=O)Nc2nc3ccccc3s2)cc1NC(=O)Nc1nc2ccccc2s1	1%	?	.	.	-6%	15%
O=C(Nc1cccc(O)c1)c1cc(-c2ccc3c(c2)OCO3)on1	?	0.15µM*	.	.	?	?
CCN(CC)C(=O)CSc1nc(N)c(C(=O)Nc2ccc(OC)cc2)s1	-2%	24µM*	-3%	-23%	-4%	1%
COC(=O)c1ccc(C2C(Oc3ccccc3)C(=O)N2CCc2ccc(F)cc2)cc1 (stereo not drawn)	-1%	-8%	2%	-3%	5%	0%
CCc1c(C)nc2ncnn2c1N1CCCC(C(=O)NCCc2ccccc2)C1 (stereo not drawn)	-3%	-4%	3%	-13%	-2%	-4%
COc1ccc2nc3sc(C(=O)NCCCN4CCc5ccccc5C4)cc3cc2c1	10%	19µM*	-4%	1%	3%	0%
COc1cc(C(=O)Nc2cccc(-c3nc4cc(C)ccc4o3)c2)cc(OC)c1OC	20%	1.7µM*	-1%	-10%	-4%	18%
Cc1ccc(NC(=O)COc2ccccc2[N+](=O)[O-])nc1	0.79µM*	2.1µM*	?	2.8µM*	0%	3.2µM*
CCn1c(-c2ccc(F)cc2)cnc1SCC(=O)N1CCCCC1C (stereo not drawn)	?	11µM*	-4%	1%	6.5µM*	?
Cc1onc(-c2ccc3c(c2)OCO3)c1-c1ccc2[nH]ccc2c1	?	0%	.	.	15%	2%
O=C(N/N=C\c1cccc(OC(=O)c2ccco2)c1)c1ccc2c(c1)OCO2	25%	1.7µM*	-3%	?	15µM*	24%
CC(C)OC(=O)/C(=C/c1cccnc1)NC(=O)c1ccccc1	0%	2%	1%	-8%	-3%	1%
COc1ccc(CCNC(=O)C2(C)CCC(=O)N2CCC(C)C)cc1OC (stereo not drawn)	3%	2%	0%	20%	2%	-3%
CC(=O)Oc1ccc(C(=O)Cc2ccccn2)c(O)c1	-3%	17µM*	0%	-5%	1%	-1%
COC(=O)Nc1cc([N+](=O)[O-])ccc1OC	-3%	-5%	0%	-14%	6%	-3%
CCc1nc2oc3ccccc3c(=O)c2cc1C(=O)OC	3.5µM*	13µM*	.	.	?	3.2µM*
O=C(NCCNC(=O)c1ccccn1)c1cccc(F)c1	-3%	0%	.	.	0%	1%
O=C(NCCC1=CCCCC1)c1ccc(F)cc1	0.45µM*	2.1µM*	-3%	7.1µM*	?	0.4µM*
CCCC(=O)Nc1ccc(C(=O)COC(=O)C2CC2)cc1	.	.	.	.	15%	.
Cc1cccc(C(=O)Nc2sc(-c3ccccc3)cc2C(=O)O)c1	?	11µM*	.	.	?	2.5µM*
Cc1cccc(Nc2nc(-c3ccc(O)cc3O)cs2)n1	4µM*	13µM*	.	.	?	3.2µM*
CCN(c1cccc(C)c1)S(=O)(=O)c1ccc2c3c(cccc13)C(=O)N2	-18%	3%	0%	-10%	-3%	-1%
O=C(Nc1cnc2ccccn2c1=O)c1ccc(F)cc1	3.2µM*	17µM*	-9%	11µM*	19%	2.5µM*
Cc1ccc2nc(NC(=O)COC(=O)CSc3nc(C)cc(C)n3)sc2c1	?	?	-10%	21%	9%	?
COc1cc(C(=O)NCc2nnc(SCC(=O)N3CCC(C)CC3)o2)cc(OC)c1OC	-1%	3%	-3%	6%	5%	-1%
Cc1nc2cc(NC(=O)Nc3ccc(Br)cc3)ccc2o1	0.5µM*	2.4µM*	-1%	11µM*	?	1.8µM*
CCOc1ccc(Nc2nc3ccccc3n3nnnc23)cc1	4.5µM*	?	0%	14%	?	27%

Bioassay records from PubChem BioAssay.
